Results filed as inconclusive are left out. A call without a number means that no potency is given here. Activity calls are given as the source filed them. The call rests on the fitted dose curve; in most records, active means well fitted cell-killing curve with a large enough effect in the repeat runs; inconclusive means weak or mixed curves, or effect the other way; inactive means flat fitted curve, though single readings scatter.
Potency means the concentration at half of the fitted maximal effect.

This test in a line: qHTS assay to identify small molecule antagonists of the androgen receptor (AR) signaling pathway using the MDA cell line - cell viability counter screen (AID 743041; further: nearly all actives have a fitted effect of over 45% in size). The following applies: MDA-kb2 viability, CellTiter-Fluor, 16 h, cells co-treated with R1881 androgen agonist; series mostly up to 70.3 µM. An excerpt: National Center for Advancing Translational Sciences [NCATS]
NIH Chemical Genomics Center [NCGC]
U.S. Environmental Protection Agency [EPA]
National Institutes of Environmental Health Sciences [NIEHS]
National Toxicology Program [NTP]
U.S. Food and Drug Administration [FDA]
Androgen receptor (AR), a nuclear hormone receptor, plays a critical role in AR-dependent prostate cancer and other androgen related diseases. Endocrine disrupting chemicals (EDCs) and their interactions with steroid hormone receptors like AR may cause disruption of normal endocrine function as well as interfere with metabolic homeostasis, reproduction, developmental and behavioral functions. To identify the compounds that inhibit AR signaling, MDA-kb2 AR-luc cell line (from ATCC, deposited by Wilson et al.) was used to screen the Tox21 10K compound library. MDA-kb2 AR-luc cell line is human breast carcinoma cell line that was stably transfected with a luciferase reporter gene under control of the MMTV promoter containing response elements for both androgen receptor (AR) and glucocorticoid receptor (GR). The cytotoxicity of the Tox21 compound library against the MDA-kb2 AR-luc cell line was tested in parallel by measuring the cell viability using CellTiter-Fluor assay (Promega, Madison, WI) in the same wells.
Tox21 Assay Protocol Summary:
MDA-kb2 AR-luc cells were dispensed at 3,000 cells/4 uL/well of culture medium into white wall/solid-bottom 1536-well plates using a Multidrop Combi (ThermoFisher Scientific, Waltham, MA) dispenser. After the assay plates were incubated at a 37C and 0% CO2 for 5 hr, 23 nL of compounds dissolved in DMSO, positive controls or DMSO only was transferred to the assay plate by a Pintool station (Kalypsys, San Diego, CA), followed by addition of 1 uL of agonist (R1881) in culture medium using a Bioraptr Flying Reagent Dispenser (FRD) workstation (Beckman Coulter, Indianapolis, IN, USA). The plates were incubated at a 37C and 0% CO2 for 16 h. After 15.5 h incubation, 1uL of CellTiter-Fluor reagent (Promega) was added using a Bioraptr FRD to each plate for measuring cytotoxicity. The fluorescence intensity was quantified on a ViewLux plate reader (PerkinElmer, Shelton, CT) following 30 min incubation at 37C and 0% CO2.
For orientation: In qHTS, concentration-response curves come from the screen itself.
As for `Oc1ccc2c3c1O[C@H]1[C@@H](O)CC[C@@]4(O)[C@@H](C2)N(CC2CCC2)CC[C@]314`, the Potency entry was “inactive”.

As to `C[C@@H]1[C@H]2Cc3ccc(O)cc3[C@]1(C)CCN2C`, the Potency result was “inactive”.

`CNC(C)CC1CCCCC1` (stereo not given): the Potency entry is “inactive”.

Regarding `NC(=O)CN1CC(O)CC1=O` (stereo not given), the Potency result was “inactive”.

`C[C@]12CC[C@@H]3c4ccc(OC(=O)N(CCCl)CCCl)cc4CC[C@H]3[C@@H]1CC[C@@H]2OP(=O)(O)O`: the Potency result is “inactive”.

For `O=C(NC(=O)c1c(F)cccc1F)Nc1ccc(Cl)c(Oc2ncc(C(F)(F)F)cc2Cl)c1`, the Potency result was “inactive”.

With `CCC1C(C)=NN=C(c2ccc(OC)c(OC)c2)c2cc(OC)c(OC)cc21` (stereo not given), the Potency entry is “inactive”.

For `O=C1Nc2ccc(Cl)cc2C(c2ccccc2Cl)=NC1O` (stereo not given), the Potency result was “inactive”.

Regarding `C[C@]12CCC(=O)C=C1C=C[C@@H]1[C@@H]2CC[C@@]2(C)[C@H]1CC[C@@]2(O)CCC(=O)O`, the Potency result is “inactive”.

For the compound `C[C@]12CC[C@H](OS(=O)(=O)O)CC1=CC[C@@H]1[C@@H]2CC[C@]2(C)C(=O)CC[C@@H]12`, the Potency entry was “inactive”.

`CC(=O)OC1CN2CCC1CC2` (stereo not given): the Potency result was “inactive”.

For the compound `Oc1ccc2c3c1O[C@H]1[C@@H](O)C=C[C@H]4[C@H](C2)NCC[C@@]341`, the Potency result is “inactive”.

On to `CCN1C[C@]2(COC)[C@H](O)C[C@H](OC)[C@@]34[C@@H]5C[C@@]6(O)[C@H](OC(=O)c7ccccc7)[C@@H]5[C@@](OC(C)=O)([C@@H]([C@H](OC)[C@H]23)[C@@H]14)[C@@H](O)[C@@H]6OC`, for which the Potency result is “inactive”.

Consider `ClC1=C(Cl)[C@]2(Cl)[C@@H]3[C@@H](Cl)[C@H]4O[C@H]4[C@@H]3C1(Cl)C2(Cl)Cl`, for which the Potency result was “inactive”.

With `c1csc(C2(N3CCCCC3)CCCCC2)c1`, the Potency result is “inactive”.

As for `NCC[C@H](O)C(=O)N[C@@H]1C[C@H](N)[C@@H](O[C@H]2O[C@H](CN)[C@@H](O)[C@H](O)[C@H]2N)[C@H](O[C@@H]2O[C@H](CO)[C@@H](O)[C@H]2O)[C@H]1O`, the Potency entry is “inactive”.

As for `CC1(C)S[C@@H]2[C@H](N)C(=O)N2[C@H]1C(=O)O`, the Potency entry is “inactive”.

As to `CNC(C)C(O)c1ccc(O)cc1` (stereo not given), the Potency entry is “inactive”.

Turning to `C=CC[C@]1(O)CC[C@H]2[C@@H]3CCC4=CCCC[C@@H]4[C@H]3CC[C@@]21C`, the Potency result is “inactive”.

Take `Cc1nnc2n1-c1ccc(Cl)cc1C(c1ccccc1)=NC2`: the Potency result was “inactive”.

As to `CCCCNC(C)(C)[P+](=O)O`, the Potency result was “inactive”.

As for `CN1CCCC(=C(c2cccs2)c2cccs2)C1`, the Potency result is “inactive”.

As for `COc1cc(OC)c(OC)cc1C=O`, the Potency entry is “inactive”.

As for `Cc1ccc(N(SC(F)(Cl)Cl)S(=O)(=O)N(C)C)cc1`, the Potency was 54.5 µM (active).

Take `C[N+]1([O-])[C@@H]2CC(OC(=O)[C@H](CO)c3ccccc3)C[C@H]1[C@@H]1O[C@@H]12` (stereo not given in full): the Potency result was “inactive”.

With `NCC(O)c1cccc(O)c1` (stereo not given), the Potency entry was “inactive”.

For the compound `O.O.O.O=C([O-])C(O)C(O)C(=O)[O-].O=C([O-])C(O)C(O)C(=O)[O-].[K+].[K+].[Sb].[Sb]` (stereo not given), the Potency was 18.8 µM (active).

On to `CC(=O)Oc1ccc2c3c1O[C@H]1[C@@H](OC(C)=O)C=C[C@H]4[C@@H](C2)N(C)CC[C@@]341`, for which the Potency result was “inactive”.

Take `CCCCc1ccc(C(=O)O)nc1`: the Potency entry was “inactive”.

Regarding `C[C@]12C=CC(=O)C=C1CC[C@@H]1[C@@H]2CC[C@]2(C)OC(=O)CC[C@@H]12`, the Potency entry was “inactive”.

Turning to `CC[N+](C)(CC)CCOC(=O)C(O)(c1ccccc1)c1ccccc1`, the Potency result is “inactive”.

Consider `CC[C@H]1[C@@H]2C[C@H]3[C@@H]4N(C)c5ccccc5[C@]45C[C@@H](C2[C@H]5O)N3[C@@H]1O` (stereo not given in full), for which the Potency entry was “inactive”.

As for `CCN(CC)CCO[C@H]1CC[C@@]2(C)C(=CC[C@@H]3[C@@H]2CC[C@]2(C)C(=O)CC[C@@H]32)C1`, the Potency result is “inactive”.

Regarding `CN1[C@H]2CC[C@@H]1[C@@H](C(=O)O)[C@@H](OC(=O)c1ccccc1)C2`, the Potency result is “inactive”.

For `CNC1(c2ccccc2Cl)CCCCC1=O` (stereo not given), the Potency entry is “inactive”.

As to `CC(=O)O[C@H]1CC[C@H]2[C@@H]3CCC4=CC(=O)CCC4=C3C=C[C@]12C`, the Potency result is “inactive”.

Consider `CCC1(c2ccccc2)C(=O)NC(=O)N(C)C1=O` (stereo not given), for which the Potency result is “inactive”.

For `CCC(=O)O[C@]1(c2ccccc2)CCN(C)C[C@H]1C`, the Potency entry was “inactive”.

As to `O=C1C(I)=CC(=C(c2cc(I)c(O)c(I)c2)c2ccccc2C(=O)O)C=C1I`, the Potency result was “inactive”.

In the case of `C/C(=C\c1csc(C)n1)[C@@H]1C[C@@H]2O[C@]2(C)CCC[C@H](C)[C@H](O)[C@@H](C)C(=O)C(C)(C)[C@@H](O)CC(=O)O1`, the Potency entry is “inactive”.

Source of the values: PubChem BioAssay (Tox21).
